The values below come from publication PMC7819943, “Rice protein-binding microarrays: a tool to detect cis-acting elements near promoter regions in rice”.

In all, about 35,000 sequences were measured (“fluorescence intensity (a.u.)”: median about 10,000, highest 2% from about 52,000 on). This excerpt belongs to a sample that is enriched for the highest values.

The target in the test is T1, OsWOX13 (Oryza sativa, UniProt Q5QMM3 1-267).
T1 sequence: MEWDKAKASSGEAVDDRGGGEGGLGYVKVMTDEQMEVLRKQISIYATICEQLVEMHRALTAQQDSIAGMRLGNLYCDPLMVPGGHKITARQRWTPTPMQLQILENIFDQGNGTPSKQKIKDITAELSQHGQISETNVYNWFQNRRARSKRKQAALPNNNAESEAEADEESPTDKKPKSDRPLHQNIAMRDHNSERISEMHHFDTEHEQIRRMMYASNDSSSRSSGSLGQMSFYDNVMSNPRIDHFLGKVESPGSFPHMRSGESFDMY
Put plainly: protein-binding microarray (RPBM); PBS, 2% BSA, 51.3 ng/ul salmon testes DNA, 50 uM zinc acetate, 200 nM TF, 25 C, 1 h; high values mean tight binding. The following applies: protein: recombinant; tags: N-terminal polyhistidine and DsRed monomer fusion (pET32a); label: CyDye5-dUTP incorporated in the synthesized complementary strand; 3' TTTTT single-stranded linker to array surface; dsDNA, one strand shown. Summed up: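 Polyhistidine-tagged DsRed fusions of transcription factors, joined at the N-terminus, were expressed in E. coli BL21-CodonPlus and isolated on Ni–NTA. They were incubated at 200 nM for 1 h at 25 °C on a custom Agilent array, double-stranded and BSA-blocked, in PBS with 2% BSA, salmon testes DNA and 50 µM zinc acetate. The binding signal is per-feature fluorescence intensity (arbitrary units) read on an Axon 4000B scanner after washing.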
With “TAAACTGATATAAGTGCCTAAATTTGGATTGAGGGTGGTGCGGAGTCACCTAGTGCAG”, the binding signal was 8300 fluorescence intensity (a.u.).
The value for “ACATCACTAATTAATGTAATTTAAGTGGCTCATTTGCTCACGGAGTCACCTAGTGCAG” was 31900 fluorescence intensity (a.u.); that for “ATAGATGAAGAATAAATATGATTGGTAGAGAAGAGAGATGCGGAGTCACCTAGTGCAG” was 25600 fluorescence intensity (a.u.).
On to “GCATGAAGACATCAATTAATTAATTGCATGGTTACATGCACGGAGTCACCTAGTGCAG”, for which the binding signal is 37200 fluorescence intensity (a.u.).
“TTCTTGATGGAAATTGAAATTGTGTGTGTGGGATGCAGGACGGAGTCACCTAGTGCAG”: the binding signal is 46400 fluorescence intensity (a.u.).
Turning to “GTTATGATTAATTGCGCCATTAGGATATTAATTAATCTGGCGGAGTCACCTAGTGCAG”, the binding signal was 54500 fluorescence intensity (a.u.).
For “ATATATATATATATATATATACATACATATACACACACACCGGAGTCACCTAGTGCAG”, the binding signal is 7300 fluorescence intensity (a.u.).
Regarding “AATATAAATTTAGATTAGCAGTGGTAAGAAGAGGGACGTCCGGAGTCACCTAGTGCAG”, the binding signal is 22600 fluorescence intensity (a.u.).
The value for “GAGTTATGATTTGTTACAATAATTGTAACTTATTGTAAAGCGGAGTCACCTAGTGCAG” was 27900 fluorescence intensity (a.u.); that for “TGCTAATGACTGATTAATTAGGCTTAATAAATTCGTCTTGCGGAGTCACCTAGTGCAG” was 35300 fluorescence intensity (a.u.); that for “ACTTAATTGGATAGATAAATTTAAGTTATATTTAATATGGCGGAGTCACCTAGTGCAG” was 64900 fluorescence intensity (a.u.).
As for “GACAGATTAATTAAAGAATCATCATTACTGCGATGCGACCCGGAGTCACCTAGTGCAG”, the binding signal is 16600 fluorescence intensity (a.u.).
As to “AACAAATAAATTACTATTAGAGTAGGATGTTCGGCAAAGTCGGAGTCACCTAGTGCAG”, the binding signal was 7390 fluorescence intensity (a.u.).
Consider “GTTTGTTTAGATTGGTACCATTTAAAATCATATTATTTTGCGGAGTCACCTAGTGCAG”, for which the binding signal is 20600 fluorescence intensity (a.u.).
Take “AATAAAATAAATGATCAAATGAATTATGAAAACTCGTGACCGGAGTCACCTAGTGCAG”: the binding signal was 5260 fluorescence intensity (a.u.).
Take “TACTTTGATTTGCACACAATCAAATGTACAGTAGTACATGCGGAGTCACCTAGTGCAG”: the binding signal is 28500 fluorescence intensity (a.u.).
On to “TGAAATTGGAATGATGTGAAGGAAAAGTTGGAAGTTTGTGCGGAGTCACCTAGTGCAG”, for which the binding signal is 20700 fluorescence intensity (a.u.).
The value for “CTAGAAATTAGGTGATTAATTTATTAAACACAATATTGCCCGGAGTCACCTAGTGCAG” was 56900 fluorescence intensity (a.u.).
As for “GAATAACAGACATATCATATTTGTTGCCTCCTGGTGGCTACGGAGTCACCTAGTGCAG”, the figure is 7840 fluorescence intensity (a.u.); as for “GCTCTGATTAATTTCAAACTTCGATTATGGACTAGTCAACCGGAGTCACCTAGTGCAG”, 53400 fluorescence intensity (a.u.).
For “GTAATTTATATTGAAATGCAATTACTTCCTCCGTTTCACCCGGAGTCACCTAGTGCAG”, the binding signal was 21800 fluorescence intensity (a.u.).
Regarding “AGGACTAATAGATTTCCAAGATGATCGGGACTGACCGATCCGGAGTCACCTAGTGCAG”, the binding signal is 10600 fluorescence intensity (a.u.).
For the sequence “CCATCTGATTAGAGATTTGATCCTATACCTTCCTAAACATCGGAGTCACCTAGTGCAG”, the binding signal was 40700 fluorescence intensity (a.u.).
In the case of “GTTAGTAATGTTGATTAGTGCATGGCTTATTTGGTTGCACCGGAGTCACCTAGTGCAG”, the binding signal is 15600 fluorescence intensity (a.u.).
As for “GGCAGTGACTAATTAACCTCACGGATGACAGGCGGCGAAACGGAGTCACCTAGTGCAG”, the figure is 10300 fluorescence intensity (a.u.); as for “CTTACGTGTAAATTGAAATTACATTGTAATTTACATTTGACGGAGTCACCTAGTGCAG”, 34200 fluorescence intensity (a.u.); as for “AATTATTTAAATCAATGTAACTCAAAAGTTAATAAACGTGCGGAGTCACCTAGTGCAG”, 13100 fluorescence intensity (a.u.).
In the case of “AAATCAATTACTAGTGCGCGGTTTGTTGAGGAAAAGGCAACGGAGTCACCTAGTGCAG”, the binding signal is 6960 fluorescence intensity (a.u.).
As for “GAAATAGATTAATTATAGCTAAAACATTTTCTCGACCTTGCGGAGTCACCTAGTGCAG”, the figure is 52800 fluorescence intensity (a.u.).
Consider “TAATTTTCTGAGTGATCAAATAATTGACCATAATTTTCCACGGAGTCACCTAGTGCAG”, for which the binding signal was 8420 fluorescence intensity (a.u.).
Consider “TTACTAGATTTATCATTAAACATACTATCATAATATGCAACGGAGTCACCTAGTGCAG”, for which the binding signal is 6040 fluorescence intensity (a.u.).
For “TTTATTTAATTGATTCGATGAACTTTGTGCCATTAAAATTCGGAGTCACCTAGTGCAG”, the binding signal is 35000 fluorescence intensity (a.u.).
As to “AGATGGGAATCATTATCAATCTATCATCCTAAATATAAACCGGAGTCACCTAGTGCAG”, the binding signal is 4070 fluorescence intensity (a.u.).
As for “TAGAAGATAGATTGATTGATTGATATATACTATCTCTATACGGAGTCACCTAGTGCAG”, the figure is 52600 fluorescence intensity (a.u.); as for “ATGGGTGATTAATCCTAGAATAATGTATCTAGACAGAATCCGGAGTCACCTAGTGCAG”, 4120 fluorescence intensity (a.u.).
“GTAGACTGATCACAATCTTTATTAGAATCGTTTAAGACACCGGAGTCACCTAGTGCAG”: the binding signal was 6090 fluorescence intensity (a.u.).
With “TCCGTGATTAGCCATAAGTGCTACAGTAACCCACATGTGCCGGAGTCACCTAGTGCAG”, the binding signal is 35800 fluorescence intensity (a.u.).
Consider “AACTGATATGTAGGGTATGATTGTAATGAAATTACGATTGCGGAGTCACCTAGTGCAG”, for which the binding signal was 10700 fluorescence intensity (a.u.).
On to “ATTAATAATGTATAATTTATTTTAGTGGTATTAATGTTGTCGGAGTCACCTAGTGCAG”, for which the binding signal is 22400 fluorescence intensity (a.u.).
Regarding “AGGGAAAGTTGTGATTGAGGGAGGATGTTAGATAATGTTACGGAGTCACCTAGTGCAG”, the binding signal is 10100 fluorescence intensity (a.u.).
With “AGTGATTAGATTAGTGAACTGATTAACATTTCTTGTGTTCCGGAGTCACCTAGTGCAG”, the binding signal was 64700 fluorescence intensity (a.u.).
As for “GAGATTTGTTTGATGTATCAGGGTGTCACGTTGTCATGTTCGGAGTCACCTAGTGCAG”, the binding signal was 3440 fluorescence intensity (a.u.).
